PubChem BioAssay (NCI)
Compounds without any hit were thinned out: in the full panel of roughly 83,000, 20% have a hit.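 48-hour exposure, single concentration, 96-well plates; percent growth endpoint where 0 means no net growth. Active: below 10.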 Unmarked numbers belong to inactive results. Activity calls are given as the source filed them.

How the values were obtained:
Experiment in all cases: NCI-60 one-dose screen, 48 h (100 = growth as untreated, 0 = no growth, -100 = all killed)
Settings in all cases: 10 µM unless noted
RPMI-8226 leukemia = test system: RPMI-8226 leukemia
OVCAR-8 ovarian = test system: OVCAR-8 ovarian
OVCAR-5 ovarian = test system: OVCAR-5 ovarian
OVCAR-4 ovarian = test system: OVCAR-4 ovarian
SK-OV-3 ovarian = test system: SK-OV-3 ovarian
IGROV1 ovarian = test system: IGROV1 ovarian
OVCAR-3 ovarian = test system: OVCAR-3 ovarian
HS 578T breast = test system: HS 578T breast
NCI/ADR-RES ovarian = test system: NCI/ADR-RES ovarian
T-47D breast = test system: T-47D breast

SMILES | growth (RPMI-8226 leukemia) | growth (OVCAR-8 ovarian) | growth (OVCAR-5 ovarian) | growth (OVCAR-4 ovarian) | growth (SK-OV-3 ovarian) | growth (IGROV1 ovarian) | growth (OVCAR-3 ovarian) | growth (HS 578T breast) | growth (NCI/ADR-RES ovarian) | growth (T-47D breast)
O=C(N/N=C/c1ccccc1Cl)C(=O)Nc1cccc(C(F)(F)F)c1 | 93.9% | 83% | 97.4% | 101% | 102% | 92.9% | 115% | 111% | 98.4% | 90.2%
COc1cc(C#N)cc2[nH]c(=O)oc12 | 107% | 112% | 98.8% | 96.9% | 113% | 105% | 106% | 99.1% | 99.6% | 101%
Oc1c(CN2CCN(c3ccccc3F)CC2)cc(Br)c2cccnc12 | -0.421% (active) | -49% (active) | -19.3% (active) | -81% (active) | -8.19% (active) | -34.1% (active) | -86% (active) | -10.3% (active) | 23.8% | 14.3%
O=C(Nc1ccc(C23CC4CC(CC(c5ccccc5)(C4)C2)C3)cc1)c1cccs1 | 41.1% | 57.5% | 100% | 58% | 99.3% | 92.8% | 71.1% | 92.7% | 58% | 49.2%
CC/C(=C(\CC)c1ccc(OCC[N+](C)(C)C)cc1)c1ccc(OC)cc1 | 31.1% | 53% | 102% | 68.5% | 86.9% | 68.8% | 51.3% | 72.3% | 107% | 59%
FC(F)(F)c1cccc(Nc2nc3ccccc3nc2Nc2cccc(C(F)(F)F)c2)c1 | -30.9% (active) | -24.3% (active) | 4.13% (active) | 11.7% | 32% | -58.2% (active) | -29.7% (active) | -4.37% (active) | 77.9% | -61.7% (active)
CCOC(=O)c1c2c(n3cccc(Cl)c13)C(=O)c1ncccc1C2=O | 61.2% | 12% | 84.1% | 23.5% | 54.4% | 61.9% | 5.39% (active) | 61.3% | 38.3% | 75.9%
CCCCCCc1cc2cc(-c3csc(/C=C/c4ccccc4)n3)c(=O)oc2cc1O | -1.82% (active) | 20% | 81.7% | 36.8% | 47% | 37.2% | 2.25% (active) | 3.39% (active) | 20.2% | 5.5% (active)
COc1ccc(Cn2c(Br)c3c(c2-c2cc(OC)c(OC)c(OC)c2)CCc2sc(NC(=O)c4ccc(OC)cc4)nc2-3)cc1 | 81.7% | 96% | 102% | 93.3% | 108% | 79.2% | 92.7% | 83.7% | 89.2% | 77.3%
CC(C)C[C@H](C(=O)N[C@@H](C)C(N)=O)N1CC=CCN(O)S1(=O)=O | 106% [5 µM] | 96.4% [5 µM] | 99.3% [5 µM] | 106% [5 µM] | 108% [5 µM] | 120% [5 µM] | 110% [5 µM] | 110% [5 µM] | 105% [5 µM] | 103% [5 µM]
CC(C)CCOc1ccc(-c2n[nH]c(C(F)(F)F)c2-c2cncc(C#N)c2)c(O)c1 | -31.8% (active) | 12.5% | 36.9% | 20.5% | -7.94% (active) | 46.9% | 2.95% (active) | 18% | 2.45% (active) | 2.83% (active)
CCn1c(Cc2ccccc2Nc2c(Cl)cccc2Cl)nnc1SCC(=O)NN1C(=O)/C(=C/c2cccc(OC)c2OC)SC1=S | 94.3% | 99% | 99.2% | 94.2% | 107% | 99% | 108% | 94.7% | 104% | 86%
Cc1ccc(Cc2cnc(NC(=O)CN3C(=O)/C(=C\c4ccccc4)SC3=S)s2)cc1 | 105% | 102% | 101% | 99% | 104% | 105% | 112% | 102% | 107% | 98.8%
Cn1cc([C@@H]2Nc3ccc4[nH]ncc4c3[C@H]3[C@H]4CCC(C4)[C@H]32)c(C(F)(F)F)n1 | 46.6% | 62.5% | 79.4% | 77.4% | 77.4% | 56.7% | 34.7% | 34% | 31.3% | 52.6%
Brc1ccc(Nc2nc3ccccc3nc2Nc2ccc(Br)cc2)cc1 | -12.3% (active) | -31.4% (active) | 6.38% (active) | 12.7% | -16.7% (active) | 1.3% (active) | -55.4% (active) | -1.34% (active) | 5.04% (active) | -4.85% (active)
CC1=CCC(OC(=O)C(C)(C)CCC(O)(C(=O)OC2(C(C)C)CCC3(C)OC3C2)C(C)C)(C(C)C)CC1 (stereo not given) | -37.8% (active) | -41.7% (active) | -77.9% (active) | -84.1% (active) | -92.2% (active) | -60.5% (active) | -97% (active) | -7.09% (active) | -9.23% (active) | -55.2% (active)
CCOc1cccc(/C=N/NC(=O)C(=O)Nc2cccc(C(F)(F)F)c2)c1O | 29% | 25.6% | 47.4% | 31% | 49.2% | 25.3% | 29.3% | 69.3% | 9.74% (active) | 30.9%
Nc1ccn(C2O[C@H](CO)[C@@H](O)[C@H]2O)c(=O)n1 (stereo not given in full) | 49.8% | 58.5% | 104% | 72.3% | 90.2% | 82.9% | 88.7% | 106% | 70.1% | 99.2%
C#CCn1cc(C=C2C(=O)N(C)C(=O)N(C)C2=O)c2cc(Cl)ccc21 | 105% | 107% | 108% | 109% | 115% | 102% | 108% | 91.4% | 107% | 112%
Cc1ccc(S(=O)c2ccc([N+](=O)[O-])c3nonc23)cc1 (stereo not given) | 91.3% | 99.7% | 118% | 101% | 112% | 104% | 94.5% | 96.5% | 114% | 59.1%
O=c1oc2ccc(I)cc2c(=O)n1-c1ccc(F)cc1F | 1.49% (active) | 12.5% | 40% | 12.7% | -19.4% (active) | 20.2% | 2.05% (active) | 19.8% | 5.71% (active) | -13.5% (active)
COc1ccc(C2=Nn3c(NN)nnc3SC2)cc1 | 104% | 96.4% | 108% | 101% | 105% | 96% | 111% | 96% | 102% | 96.1%
CCOC(=O)c1cc2c(n1Cc1cccc(OC)c1)-c1oncc1CCC2 | 19.1% | 33.4% | 72.8% | 54.3% | 20.7% | 7.29% (active) | -8.41% (active) | 6.59% (active) | 12.2% | 33.1%
COc1ccc(N2C(=O)CC(c3cc(OC)c(OC)c(OC)c3)C3C2=NC(=O)N3C)cc1 (stereo not given) | 119% | 102% | 102% | 105% | 108% | 109% | 108% | 97.1% | 109% | 95.7%
CCCCCCc1cc2cc(-c3nc4ccccc4[nH]3)c(=Nc3ccccc3C)oc2cc1O | -20.2% (active) | 55.8% | 57.7% | 39.4% | 67% | 39.5% | 41.9% | 68.8% | 49.9% | 29%
Cc1nc2ccccc2c(/C=C/c2ccc(F)cc2)c1C(N)=O | 96.1% | 104% | 105% | 95.5% | 105% | 97.4% | 107% | 106% | 111% | 90.8%
O=c1oc2ccc(Cl)cc2c(=O)n1-c1cc(C(F)(F)F)cc(C(F)(F)F)c1 | -26% (active) | 7.66% (active) | 25.2% | 18.1% | -10.6% (active) | 16% | 7.95% (active) | -15.1% (active) | 5.39% (active) | -9.71% (active)
